Reference: the supplement of paper PMC3334620
The full ranking holds about 33,000 sequences; the median of “E-score (-0.5 to 0.5)” is about -0.016, and the highest 2% start at about 0.3. Shown is part of a subset that was picked to be rich in the highest values.

The sequences below were run against T1, Yer184c (UniProt P39961) (assay: PBM E-score (8-mer binding enrichment) (E-score (-0.5 to 0.5)); higher = stronger / more preferred TF binding). Conditions: protein concentration: 100 nM; construct: GST-full length.
T1 sequence: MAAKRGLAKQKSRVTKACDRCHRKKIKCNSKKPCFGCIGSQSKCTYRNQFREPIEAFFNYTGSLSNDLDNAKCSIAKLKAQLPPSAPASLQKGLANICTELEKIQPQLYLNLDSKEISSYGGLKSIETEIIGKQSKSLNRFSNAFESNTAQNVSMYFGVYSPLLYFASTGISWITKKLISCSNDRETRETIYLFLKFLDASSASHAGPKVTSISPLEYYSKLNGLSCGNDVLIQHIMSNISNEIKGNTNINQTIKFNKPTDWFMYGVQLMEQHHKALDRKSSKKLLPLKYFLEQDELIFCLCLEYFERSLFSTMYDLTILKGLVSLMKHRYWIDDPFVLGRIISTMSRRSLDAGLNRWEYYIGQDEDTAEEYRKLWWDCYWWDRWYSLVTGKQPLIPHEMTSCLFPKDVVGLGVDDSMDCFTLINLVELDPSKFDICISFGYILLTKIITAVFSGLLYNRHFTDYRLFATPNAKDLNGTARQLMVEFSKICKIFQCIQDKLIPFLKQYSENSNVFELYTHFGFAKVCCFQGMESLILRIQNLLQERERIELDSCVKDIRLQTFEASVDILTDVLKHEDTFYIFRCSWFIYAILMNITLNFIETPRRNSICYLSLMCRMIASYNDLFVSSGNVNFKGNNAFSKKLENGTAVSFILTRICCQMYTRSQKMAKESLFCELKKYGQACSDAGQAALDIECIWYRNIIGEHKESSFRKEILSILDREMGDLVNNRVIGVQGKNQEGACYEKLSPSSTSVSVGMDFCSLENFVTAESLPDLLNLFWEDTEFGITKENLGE
Method: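 Universal 'all 10-mer' protein binding microarrays (Agilent AMADID 015681) probed with GST-tagged S. cerevisiae TFs (full-length or DBD) made by in vitro transcription/translation (PURExpress), about 100-200 nM. Bound TF was detected with fluorescent anti-GST. Each ungapped 8-mer (which stands for itself and its reverse complement) is scored by the PBM enrichment score (E-score), a modified Wilcoxon-Mann-Whitney statistic from -0.5 to +0.5, computed with the Universal PBM Analysis Suite. Scale: above 0.35 generally sequence-specific binding.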

Sequence	PBM E-score
GTCAAGAA	0.0525
AGTAACCG	0.117
AGTTACGA	0.107
GGTAGGTA	-0.127
ATTTTTAA	0.333
AATTTATG	0.307
ACTCTGGC	-0.105
ACATTAAG	0.132
TACGAAGA	0.05
GCGGATGA	0.125
AGACGGAT	0.195
GTTGGTTA	-0.0114
TAAAAGTA	0.161
AACGCCAG	0.0264
CCGAACCG	0.329
GGAAAAAA	0.304
CCGGAAGG	0.28
ACGGATTC	0.197
CACGTTCC	-0.176
AACTCCGT	0.222
GTTTCCGA	0.286
ACTGGCAA	-0.0748
AACATCCC	0.141
AGTAATAT	0.338
AACCGGTG	0.214

Sequence	PBM E-score
ATAGGAGG	-0.285
AGGGATGA	-0.133
CTGGCTCA	-0.00502
ATTCCGTG	0.313
CCCGGATA	0.286
CCTCCTTA	-0.179
CCCCGGAG	0.135
AACCGCGA	0.225
TCCGAAGA	0.376
CCCGGCCC	0.161
GGGGCCGA	-0.192
GACTCAAC	0.0381
ACGCAATA	0.135
GGGAACAA	0.158
CCGAACGG	0.325
ACAGGGGA	-0.249
AGGATCAA	0.14
CCAACGGA	0.101
CGGAACAC	0.356
AATTCGGC	0.24
GCCGGTAA	0.346
GGCCGGTA	0.248
GCCGTAGC	0.045
ACAGCGGA	0.0362
AGGATAAC	-0.197

Sequence	PBM E-score
ACGGACCG	0.193
AGCTGAGG	-0.11
ATCTTCAA	0.187
TGGTTGAA	-0.0916
CTTTCGGC	0.201
GCCAACAC	0.0745
AACGGAGC	-0.0449
ATTTCCCA	0.107
GGGCAGGA	-0.269
ACCGGAAT	0.233
AGACCGGC	0.128
AGCCGTAG	0.155
GATTCGAC	-0.112
ACGGAAAC	0.306
GTCTTTCA	-0.0723
GGTCTTGA	-0.0168
CAGCGTCC	-0.0361
CGGCTCAC	0.183
TATAAATA	0.266
ATCCGTAC	0.195
AATAATAC	0.232
GACCGGCA	0.173
AGGCATGG	-0.0826
ACCAAAGT	-0.0125
ACAACCGA	0.261

Sequence	PBM E-score
ACCCAAGG	-0.162
CATAATTA	0.233
GCCTTAAC	-0.171
GTGACATA	0.121
TCGCGTCA	-0.0846
AAGAAATG	0.227
CACCGGAC	0.268
TCAATGGA	-0.0551
ACTAAGAT	0.154
AACAACCC	-0.0615
ATTTGGCA	0.0517
GCCGGGGA	0.0977
AGCGCCGC	0.0842
TCCGAGAA	0.324
TTAATAAA	0.328
GAGTGGCC	-0.0531
GCCGGAGA	0.29
GGGCCGAA	0.243
CCGGTTGA	0.321
CGGGAAGA	0.315
AGGGAAGA	-0.12
AACGTAAG	-0.122
ACGGCAGC	0.161
TACCAAAA	0.0716
CCCGGCCG	0.371

Sequence	PBM E-score
CGAAACTA	0.0737
ATTGAGCG	-0.0456
CAAGCCGC	-0.0146
GAAGCCGA	0.287
GAGATTCC	0.0978
AGAAGCTC	0.0486
GGCCGAAA	0.398
AAGCGCTT	0.306
CCGGAAAC	0.396
CGCTTATA	0.0756
TAGCGAGA	0.00559
ACGCCGGG	0.21
GACGGCCC	-0.168
TGACTGAA	-0.14
GGTCGGCA	0.112
AAACCCCG	0.0829
TACGTCTA	-0.127
ATGCTATG	-0.117
GCCAGATA	-0.0238
CGGCCGAG	0.372
CCTGGAGA	-0.035
TCTATGAA	0.112
GAATGCTC	-0.157
ACTATATA	0.19
GACATTGC	-0.175

Sequence	PBM E-score
GAGAGGGC	-0.293
CCCACAGA	-0.227
ACACTCTC	0.0613
AATTCCAT	0.0965
ACCTGCTA	-0.00094
AATGCCGA	0.378
CCCGGAAC	0.298
CCGCGGAC	0.295
TATCCGAA	0.386
ACGAAAAG	0.187
AACTCCGA	0.325
GAAGCAAA	-0.0663
CCGGCATC	0.322
TCGGTAAA	0.296
CGATGGTA	-0.146
AAATACCT	-0.105
CGGCTCAG	0.337
CGCCACCG	-0.156
CCAGCCTA	-0.206
GCTTCGTA	-0.148
CATACCAC	0.0462
CCTGGTTC	-0.0462
ATCTTTTC	0.0824
ATATTCCG	0.38
GGGAATAC	0.0278

Sequence	PBM E-score
ATTGAATA	0.24
AACCGGGG	-0.0803
AACCGGCG	0.306
AGACGGAA	0.277
CTCGGCGA	0.399
ACAATCGC	0.0673
ACCTAATG	-0.284
ACCGGACC	0.29
AACGCCGA	0.415
AAGCAGAC	-0.195
CCGGGTAA	0.348
GATTAAAA	0.296
GCCGAACA	0.329
AGGGAACA	0.00359
CATCGGAC	0.174
ACTGGGTC	-0.271
ATCGGATC	0.298
GTCTCGCA	-0.0807
AAATTCCG	0.384
ATCCGATA	0.266
ATCAGCCC	-0.386
GAGCCGCA	0.0573
CCGAGCAG	0.17
GAGCCGGC	0.406
TCGCCGCA	0.0686

Sequence	PBM E-score
AGTGAGAT	-0.107
GGCTGCGA	-0.00955
TCGAGAAA	0.0245
CGGCCGGA	0.402
TTCGGCAA	0.336
TCCGCGAA	0.234
ATCAAGTG	-0.132
CACTTTCC	0.021
GAACAGCA	0.123
CCGGTACG	-0.00725
AGAGATAC	-0.0106
GATCCGTA	0.17
AACCGCGT	0.168
AATTATCA	0.221
GCAGGATA	-0.168
TACGGCAA	0.158
GCCGCGCA	0.0353
GATAAACC	0.208
GCGGCGGA	0.193
GGGCAAGA	0.106
CCCGGCGC	0.216
CTAGAACC	-0.00303
CAATGCCG	0.22
CGGGACCG	0.31
GTAACTCA	-0.0122

Sequence	PBM E-score
AAGCCGGC	0.374
ATGTGAGG	0.0347
CGGAACTA	0.414
TCCGTAGA	0.204
CAAGTAGC	-0.216
CATCTTGC	0.0249
CATCGCAG	-0.28
CATCCGAC	0.247
GTGAATCA	-0.0703
ACCGGAAA	0.376
CCTTCGCA	-0.0813
ATAACAAT	0.115
GTATCCGA	0.304
CACTCCGA	0.0993
AGAGGCGC	-0.119
AAATATGA	0.0794
AAAGCCGT	0.262
CCCTCCGG	0.1
AGTGCCTG	-0.132
ATTTTTCA	0.169
AGCTTTTC	0.0452
ATAGAAAA	-0.0185
CCGAATAA	0.346
AGTTTCCA	0.111
ACGGCCCG	0.146

Sequence	PBM E-score
CATCGAAG	-0.0421
CTTCCTGC	-0.314
ATAGATCA	0.216
ACGGAAGC	0.274
AATAGCGG	0.0178
CAGTTAGA	-0.0352
ATGTTCCA	0.016
AAATGATT	0.316
ATTTAATA	0.313
CGGATATA	0.389
GGCTATCA	0.131
CCAGATGC	-0.103
ATATGATA	0.325
CGGAACCG	0.364
CGGATAAG	0.217
CAGCGGCG	0.0785
AAGCCACC	-0.342
CACCGAGC	0.231
TATATAAA	0.289
GTATGCTA	-0.0379
AGTCCGAT	0.19
AATGCCGC	0.199
CAGGGCTC	-0.226
AGTAGCCG	0.198
ACTGCCGA	0.262

Sequence	PBM E-score
GGTTCGGA	0.281
TCTCGGAA	0.334
AAGCCGAC	0.13
TCATCCGA	0.34
GGAAATAA	0.319
AATTAATT	0.0189
CCTTGGAA	0.00859
ATCTCGGA	0.31
CACAAGCC	-0.0115
ATCATTCA	0.195
CGTTACCC	-0.104
TTCAGAAA	0.0478
CCGAACCC	0.0527
ACTAACTC	-0.00452
ATTGCAAC	0.0297
CATGCCGA	0.336
ATGAAACA	0.02
CATCCGGA	0.375
ACTCATTA	-0.0725
CCTTGCCG	0.124
GCTCCGAA	0.298
CCGCCGAG	0.304
AAGAAACC	0.129
AGGCAAGA	-0.112
GGGCTAGA	-0.183

Sequence	PBM E-score
AATATATG	0.153
AAGATACC	0.187
AACCGGAT	0.366
AACGGAAG	0.179
ATTCTGCC	0.201
CCGAACTC	0.246
CCCTTGAA	-0.0291
AACCGAGC	0.323
ATAAAACC	-0.0255
CGGGCTTA	0.157
CGGGCCGA	0.308
ATACTCCC	0.059
CTCTCCGA	0.149
CATCAATG	-0.0256
GGTACTAA	-0.00623
CCGGATCC	0.372
GTTCCGCA	0.268
AAATGCTT	0.0617
ACAACGGT	-0.0406
GCCGGCTA	0.266
ATAGATAT	0.161
AACGCAGT	-0.081
GCGCAAGA	0.188
AGTTCTAT	-0.0389
ACTCTGTC	-0.139

Sequence	PBM E-score
GTTTCGTA	0.274
GTATCCTA	-0.0431
CTAAAGTC	-0.0167
AGCATATG	-0.242
GGGCATTA	-0.199
AAGCCGGG	0.246
ACCGAAAC	0.264
CTCCAGAG	-0.154
CAAGCCGG	0.327
AAGGCTTC	-0.0592
AACTGGGA	-0.151
CAATATAA	0.243
ATACTCCG	0.321
CGGCGAAG	0.205
CACTCCGG	0.306
ATATATCC	0.318
AAGAGGAG	-0.115
CCCGGATC	0.318
TAGGTGAA	0.0169
CATGGTAC	-0.223
CGATGCTA	0.084
CGGCTTAA	0.393
ACCGGACG	0.305
AGTGAGAA	0.118
CAAGGAAA	-0.0602

Sequence	PBM E-score
CAGCCGTA	0.142
GAGTTAGC	-0.0328
TCGGTTAA	0.333
AACAGCTG	0.0223
CGGGATAG	0.102
CTCAAAGC	0.114
ATATATAT	0.336
GAGCCAAA	-0.115
AAGGCCCG	-0.093
ATTTCGGC	0.373
GGACTTTA	0.156
ACGAATGA	0.189
CTGAGTGA	0.24
AGCCGAGC	0.318
GATCAATA	0.164
GAAGAGTA	0.113
AAAACTGT	0.0544
CTGCCTCC	-0.339
CGTAAGCA	-0.252
ATGCCGTG	0.115
AGGTAGGA	-0.06
ATTTATCG	0.103
GTTTCGGA	0.304
